Laboratory results reported in PubChem BioAssay AID570 (The Scripps Research Institute Molecular Screening Center, 2006).
About 45 (0.07%) of roughly 65,000 compounds were called active.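 Rule for the calls: active = inhibition above the mean of compound-free control plate wells plus 3 SD (cut at about 14% in these data); inactive = the rest.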 Only a selection was taken, and actives are over-represented in it overall.

What follows are compounds tested against Collagenase 3 (Homo sapiens) (UniProt P45452) (assay: inhibition of MMP13 collagenase activity – biochemical, FRET peptide cleavage, primary screen (AID 570;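 note: 0% = DMSO wells and 100% = wells with reference MMP-13 inhibitor after basal subtraction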)). Settings: MMP-13 fTHP FRET cleavage, Mca fluorescence; at 4 µM; active compounds read high.

inhibition, inactive:
Cc1oc(-c2cccc(Cl)c2)[n+]([O-])c1C -6.2%, COc1ccc(CC(=O)c2ccc(O)cc2O)cc1OC 2%, Cc1cc(C)c(C#N)c(SCc2ccc3c(c2)OCO3)n1 3.3%, O=C(CCC(=O)OCC(F)(F)C(F)F)NCc1ccccc1 1.8%, Cc1ccccc1C(OCC(O)CN1CCCCC1CCO)c1ccccc1 (configuration not stated) 1.3%, CCCOC(=O)c1[nH]c2c(c1C)C(=O)CC(c1cc(OC)c(OC)c(OC)c1)C2 (configuration not stated) 0.2%, c1nc(COc2nsnc2N2CCOCC2)cs1 2.5%, O=C(NCCN1C(=O)C2C3C=CC(C3)C2C1=O)Nc1ccccn1 (configuration not stated) 7.3%, Cc1nc(NC(CC(C)C)C(=O)O)c2nc(C)oc2n1 (configuration not stated) 0%, CC(C)C[C@H](NC(=O)[C@@H]1O[C@H]1C(=O)O)C(=O)NCCCCN=C(N)N 0.7%, COc1ccccc1NC(=O)CSc1nnc(-c2ccoc2C)n1CCc1ccccc1 -3.7%, CCCCN(C)C(=O)c1ccc2c(c1)N(CC)C(=O)c1ccccc1S2(=O)=O -4.5%, O=C(CCCN1C(=O)CCC1=O)Nc1ccc(Cl)c(C(F)(F)F)c1 1.9%, COc1ccc(NC(=O)CN2CCN(S(=O)(=O)c3ccc(F)cc3)CC2)cc1Cl -15.6%, COc1ccccc1N(C(=O)Cn1nnc2ccccc21)C(C(=O)NCc1ccco1)c1ccc(C)o1 (configuration not stated) 7.4%, COCCCNC(=O)C1CC(=O)N(c2ccc(C)cc2)C1 (configuration not stated) -1.3%, CCc1c(C)nc(N2CCN(Cc3ccccc3)CC2)[nH]c1=O -7.8%, COc1ccc(CN2CN(C(C)C)CSC2=S)cc1 1%, CC(C)(C)c1ccc(C(=O)CSc2ncn[nH]2)cc1 1.3%, O=C(CSc1nnc(-c2c[nH]c3ccccc23)n1-c1ccc(F)cc1)NCc1ccco1 6.1%, CC1(C)Cc2ccccc2-c2nnc(-c3cccc(O)c3)n21 -1.1%, CCOC(=O)c1sc(=S)n(-c2cccc(OC)c2)c1N 5.8%, CC1CCCC(NC(=O)CN2CCN(Cc3ccc(Cl)cc3)C2=O)C1C (configuration not stated) -0.6%, CC(C)N1C(=O)C2C(C(=O)NC3CCCCC3)C3C=CC2(O3)C1C(=O)NC1CCCC1 (configuration not stated) -2.8%, O=C(Nc1cccc(C(=O)N2CCCC2)c1)c1ccccc1 -0.2%, Cc1cc(Nc2cccc(C)c2C)n2ncnc2n1 6.6%, COc1cc(Cl)c(S(=O)(=O)n2cnc(C)c2)cc1Cl -1%, Cc1cccc(NC(=O)CN2CCCN(S(=O)(=O)c3ccc(Br)s3)CC2)c1 -0.8%, Cc1ccc(NC(=O)Cn2nc(C)c3ccccc3c2=O)c(C)c1 0.6%, CCOC(=O)N1CCC(Nc2c(NCCCN3CCN(c4ccc(OC)cc4)CC3)c(=O)c2=O)CC1 2.1%, Cc1cc(C)nc(N2C(=O)CC(Cc3ccccc3)C2=O)n1 (configuration not stated) 2.4%, CCOC(=O)N1CCC(NC(=O)Cn2cc3c(n2)CCCCC3)CC1 3%, CCOC(=O)c1cc2occc2n1CC(=O)NC1CCC(C)CC1 (configuration not stated) 4.9%, CC(C)(C)n1nnnc1C(c1cccs1)N(Cc1cccnc1)CC1CCCO1 (configuration not stated) -3.9%, Cc1ccsc1CNn1cnnc1SCc1ccccc1F 9.3%, Cc1cc(NC(=O)CN2CCCCC2C)nc2c1c(=O)oc1ccccc12 (configuration not stated) 0.1%, CCn1c(COc2ccccc2)nnc1SCC(=O)Nc1ccc2c(c1)OCCO2 0.5%, O=C(O)CCSc1nnc(-c2ccccc2)n1-c1ccccc1 -3.8%, O=C(NCCCN1CCN(c2ccccc2F)CC1)C1CCC(=O)N1C1CCCCC1 (configuration not stated) 1.3%, Cc1ccc(S(=O)(=O)c2c(N)n(C)c3nc4ccccc4nc23)cc1 -244%, CCn1c(SCC(=O)c2ccc(Cl)s2)nnc1-c1cccs1 -2.1%, CC(C)n1c(NCc2c[nH]c3ccccc23)nc2ccccc21 -5.6%, COc1ncnc2c1N=C1CC(C)(C)CC(N)=C1S2 1.4%, CC12CN3CC(C)(CN(C1)C3c1ccc(Cl)cc1Cl)C2=O (configuration not stated) 6.8%, CCOc1ccc(OCC)c(NC(=O)CN(C)S(=O)(=O)c2cccc3nsnc23)c1 -2.8%, COc1ccccc1CNC(=O)C1CCCN(S(=O)(=O)c2cccc3cccnc23)C1 (configuration not stated) 2.1%, Cc1nc2ccccc2c2oc(C(=O)NCC3CCCO3)cc12 (configuration not stated) -8.8%, CC1C=CCC2C(=O)N(c3cccc(C(=O)N4CCCCCC4)c3)C(=O)C12 (configuration not stated) 4.6%, CN(C(=O)C1CCOC1)c1nnc(-c2cccnc2)s1 (configuration not stated) -4.2%, Cc1nc(CNS(=O)(=O)c2cccnc2)cs1 2.4%, CC1(C)CC(=O)C(C=NCc2cccnc2)=C(O)C1 2.8%, C=CCn1c(COc2ccccc2C)nnc1SCC(=O)O 5.1%, Cc1cc(/C=N/n2cnnc2)c(C)n1-c1ccc2ncccc2c1 -12%, Cn1c(/C(C#N)=C2/CCCCCN2)nc2ccccc21 12.4%, CCN(CC)Cc1c(C(=O)OC)nnn1-c1nonc1N -0.9%, COc1cc(C(O)c2nc3ccccc3n2C)cc(OC)c1OC (configuration not stated) 1%, CSCCC(NC(N)=O)C(=O)N(C)CC(=O)Nc1ccc(C)cc1 (configuration not stated) -2.4%, CCCC(C(=O)N1CCOCC1)N1C(=O)C2C3C=CC(C3)C2C1=O (configuration not stated) 4.6%, CCOC(=O)[C@H]1CCC[C@@H](NS(=O)(=O)c2ccc(NC(C)=O)cc2)C1 0%, CC1CCN(C(=O)Cn2cc(C(=O)c3ccco3)c3ccccc32)CC1 -1.8%, COc1cccc(NC(=O)C(C)Oc2ccccc2)c1 (configuration not stated) 2.2%, CCOC(=O)C1(c2ccccc2)NC(c2ccc(N(C)C)cc2)C2C(=O)N(C)C(=O)C21 (configuration not stated) -4.8%, CCC(C)(C)NC(=O)C(c1cccn1C)N(Cc1ccc(C)cc1)C(=O)Cn1nnc2ccccc21 (configuration not stated) 2.1%, CCC(=O)Nc1ccc2c(c1)nc(CCN1CCN(C)CC1)n2C -0.5%, C=CCn1cnc2scc(-c3ccccc3)c2c1=O 0.5%, C=CCC(NCCCO)c1cccc(OC)c1OC (configuration not stated) -1.4%, N#CC(C(=O)c1ccc(S(=O)(=O)N2CCCCCC2)cc1)c1nc2ccccc2[nH]1 (configuration not stated) -11.8%, CC(C)c1ccc(-c2nn[nH]n2)cc1 0.3%, O=C(CN1C2CCC1CC(NC(=O)C1CC1)C2)NCc1ccccc1 (configuration not stated) -1.1%, CCC/C(O)=C1\C(=O)CC(C)(C)CC1=Nc1ccccc1OC -1.2%, O=C(OCc1ccccc1F)c1ccc2c(c1)OCCO2 -0.1%

inhibition, active:
CCN1C(=O)/C(=C2/Sc3ccccc3N2CCCS(=O)(=O)O)SC1=S 17.1%
